The values below come from PubChem BioAssay (EPA / NIEHS).

Calls of active or inactive are those of the source. The calls were made as follows: active = hit-call score of the fitted dose curve at least 0.9, where 1 is the maximum; inactive = score below 0.9.

The experiment in a line: BSK_BE3C_SRB: Viability Assessment in the BioMAP Diversity Plus: BE3C Assay (AID 2283028). The following applies: primary human bronchial epithelial cells. The procedure: BSK_BE3C is a cell-based, multiplexed-readout assay that uses bronchial epithelial cell, a human lung primary cell, with measurements taken at 24 hours after chemical dosing in a 96-well plate.BSK_BE3C_SRB is an assay component measured in the BSK_BE3C assay. It measures 0.1% sulforhodamine related to cell death using Sulforhodamine staining technology.Data from the assay component BSK_BE3C_SRB was analyzed into 1 assay endpoint. This assay endpoint, BSK_BE3C_SRB, was analyzed with bidirectional fitting relative to DMSO as the negative control and baseline of activity. Using a type of viability reporter, gain or loss-of-signal activity can be used to understand changes in the signaling. Furthermore, this assay endpoint can be referred to as a primary readout, because this assay has produced multiple assay endpoints where this one serves a signaling function. To generalize the intended target to other relatable targets, this assay endpoint is annotated to the cell morphology intended target family, where the subfamily is cell conformation.
The levels of cell surface (or secreted, indicated by the prefix "s") biomarker endpoints were measured by ELISA. Overt cytotoxicity to cells in confluent adherent cultures (all systems other than the BT system) was assessed by measuring total protein levels using sulforhodamine B (SRB) staining in parallel cultures at the time of biomarker measurements, indicated as SRB endpoints. For proliferation assays for adherent cell types, individual cell types are cultured at sub-confluence and relative cell numbers quantified by SRB staining at time points optimized for each system (48 h: 3C and CASM3C systems; 72 h: BT and HDF3CGF systems; 96 h: SAg system). SRB was performed by staining cells with 0.1% SRB after fixation with 10% TCA and reading wells at 560 nm.Viability and proliferation of PBMC (T cells) was quantified by Alamar Blue reduction for the SAg and BT systems. For PBMC viability (referred to as PBMC Cytotoxicity within the assay endpoint names), cells were plated (75,000/well in a 96-well plate) and then chemical samples added for 1 h before addition of activators, SEB and TSST-1 (20 ng/mL final concentration each). Cells were incubated for 90 h. Then, Alamar Blue (20 uL/well) (Invitrogen, Cat DAL1100) was added for 6 h, and the plates were read with a fluorescence microplate reader at 546/580 nm (excitation/emission). For PBMC proliferation, cells were plated and activated as above but incubated for only 16 h prior to addition of Alamar Blue. Plates were read after 6 h.
`Clc1cc(Cl)c(Cl)cc1Cl`: the outcome was inactive.

As for `Cc1cccc([N+](=O)[O-])c1C`, the outcome was inactive.

`CCCCCCCC=O`: the result was inactive.

Regarding `Nc1ccccc1N`, the result was inactive.

As to `CC(=O)OC/C=C(\C)CCC=C(C)C`, the result was inactive.

With `Nc1nc(N)c2nc(CNc3ccc(C(=O)N[C@@H](CCC(=O)O)C(=O)O)cc3)cnc2n1`, the outcome was inactive.

`CN1CCN(Cc2cc(-c3ccc4[nH]c(=O)oc4c3)co2)[C@@H](c2ccc(F)cc2)C1`: the outcome was inactive.

In the case of `COCCOC[C@H](CC1(C(=O)NC2CCC(C(=O)O)CC2)CCCC1)C(=O)Oc1ccc2c(c1)CCC2` (stereo not given in full), the result was inactive.

With `Oc1ccc2ccccc2c1N=Nc1ccccc1`, the result was inactive.

For `Nc1ccc(S(=O)(=O)c2ccc(N)cc2)cc1`, the outcome was inactive.

With `CCOC(=O)CCC(=O)OCC`, the result was inactive.

In the case of `CC(C)c1ccc(C(=O)N=C(N)N)cc1S(C)(=O)=O`, the result was inactive.

As to `CCCCCCCCCCCCCO`, the result was inactive.

For `FC(F)(F)C(F)(F)C(F)(F)C(F)(F)C(F)(F)C(F)(F)CCI`, the result was inactive.

`CC(C)(C)c1cc(O)c(C(C)(C)C)cc1O`: the result was inactive.

With `Cc1ccc(C)c(O)c1C`, the outcome was inactive.

With `Cc1nc(-c2ccc3c(c2)CCN(CCC2CCC(NC(=O)/C=C/c4ccc(F)cc4)CC2)CC3)no1` (stereo not given), the outcome was inactive.

Turning to `Nc1ccc2c(c1)C(=O)c1ccccc1C2=O`, the outcome was inactive.

Consider `CC(=O)C(C)=CC1C(C)=CCCC1(C)C` (stereo not given), for which the result was inactive.

With `c1cc(-c2ccncc2)ccn1`, the outcome was inactive.

Take `CC(CO)OC(C)CO` (stereo not given) (tested in a mixture with another compound): the result was inactive.

In the case of `Cc1oc(-c2ccccc2)nc1CCOc1cccc2c1ccn2CCC(=O)O`, the result was inactive.

Regarding `CCCCCCC(=O)OCC`, the result was inactive.

As for `Cc1ccc(N(C)C)cc1`, the result was inactive.

As to `COCCOCCOC`, the result was inactive.

Consider `CCNc1cccc(C)c1`, for which the result was inactive.

On to `CC(=O)OCCOCCOCCOC(C)=O`, for which the result was inactive.

For the compound `Cc1ccc2ncccc2c1`, the result was inactive.

For the compound `CN1CCCC1=O`, the result was inactive.

In the case of `CC1(C)NC(=O)NC1=O`, the result was inactive.

Turning to `O=[N+]([O-])C(CO)(CO)CO`, the outcome was inactive.

For `CCCCN(CCCC)CCCC`, the result was inactive.

Turning to `COc1cc(C=O)ccc1O`, the outcome was inactive.

In the case of `Cc1c(C(=O)O)c(O)cc2c1C(=O)c1c(O)c([C@@H]3O[C@H](CO)[C@@H](O)[C@H](O)[C@H]3O)c(O)c(O)c1C2=O`, the result was inactive.

Consider `CC(=O)Oc1ccccc1C(=O)O`, for which the outcome was inactive.

Turning to `OC[C@@H](O)[C@@H](O)[C@H](O)[C@H](O)CO`, the result was inactive.

Consider `CCOc1ccc2c(c1)C(C)=CC(C)(C)N2`, for which the outcome was inactive.

`C1CCC(SSC2CCCCC2)CC1`: the result was inactive.

Turning to `NC(=O)Cn1c(=O)cc(CCN2CCN(c3nccc4sccc34)CC2)c2ccc(F)cc21`, the result was inactive.

In the case of `Oc1ccc2c(c1)OC[C@@H](N1CCC(O)(c3ccc(F)cc3)CC1)[C@H]2O`, the result was inactive.
